Assay results reported in PubChem BioAssay (NCATS).
Results filed as inconclusive are left out. Unmarked numbers belong to inactive results. Activity calls are given as the source filed them. Calls follow the shape of the dose curve; as a rule, active = well fitted inhibition curve with a large enough effect; inconclusive = small, poorly fitted or top-dose-only effect; inactive = flat fitted curve, though single readings scatter.

Test: P-glycoprotein substrates identified in KB-8-5-11 adenocarcinoma cell line, qHTS therapeutic library screen (AID 1346987); also: nearly all actives have a fitted effect of over 65% in size
Settings: KB-8-5-11 (P-gp overexpressing) viability, CellTiter-Glo, 72 h; series mostly up to 44.5 µM; activity change, negative = cytotoxicity: at the top concentration
Procedure, shortened: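 P-gp-mediated resistance screen: KB-8-5-11 cells treated 72 h with compounds in dose-response. CellTiter-Glo viability.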
% is scaled to controls: 0 for no effect and ±100 for the full control effect; potency is read from the fitted curve at half-maximal effect.

| SMILES | activity change, negative = cytotoxicity [%] | Potency |
| --- | --- | --- |
| C=C(C(=O)O)C1CC(O)C2(C)CCCC(=C)C2C1 (stereo unspecified) | 9.08 | – |
| CC(=O)OC1C(c2ccccc2)CCC(c2ccccc2)C1OC(C)=O (stereo unspecified) | -3.87 | – |
| COCCOc1cnc2ccn([C@H](C)c3nnc4c(F)cc(-c5cnn(C)c5)cn34)c(=O)c2c1 | -7.19 | – |
| C[C@H]1Oc2cc(cnc2N)-c2c(nn(C)c2C#N)CN(C)C(=O)c2ccc(F)cc21 | -54 | – |
| COC1C(CO)OC(n2cnc3c(=O)[nH]cnc32)C1O (stereo unspecified) | -6.65 | – |
| NCc1ccc(Nc2ncc(F)c(Nc3ccccc3)n2)cc1 | – | 5.8 µM (active) |
